# From PubChem BioAssay AID1159580 (chemical genetic matrix, 2015)
# In all, about 5,500 compounds went through this assay and about 2,000 (36%) were called active. Not shown: some 18% with an inconclusive outcome. Some of the results follow. Unmarked numbers belong to inactive results. No stated cut-off is given here; in the data, active means normalized growth mostly below about 0.91 (no sharp cut-off); inconclusive means no clear call, values can overlap the other calls; inactive means mostly above about 0.92.
# Test: chemical genetic growth profiling, strain panel (AID 1159580);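 further: tested at 20 µM; growth read once vehicle control cultures reached saturation at 30 °C; 1 = growth at the plate median or of vehicle wells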
# Conditions: growth OD
# [1] = S. cerevisiae deletion strains, locus YDL101C, strain DUN1, stronger effect = lower value
# [2] = S. cerevisiae deletion strains, locus YHR030C, strain SLT2, stronger effect = lower value
compound,measurement,setting,value
FC(F)(F)c1cc(-c2ccc(Cl)cc2)n[nH]1,normalized growth,"S. cerevisiae deletion strains, locus YAR019C, strain CDC15, stronger effect = lower value",0.908
same,normalized growth,"S. cerevisiae deletion strains, locus YBL105C, strain PKC1, stronger effect = lower value",0.923
same,normalized growth,"S. cerevisiae deletion strains, locus YBR135W, strain CKS1, stronger effect = lower value",0.916
same,normalized growth,"S. cerevisiae deletion strains, locus YBR136W, strain MEC1, stronger effect = lower value",0.918
same,normalized growth,"S. cerevisiae deletion strains, locus YBR160W, strain CDC28, stronger effect = lower value",0.922
same,normalized growth,"S. cerevisiae deletion strains, locus YDL017W, strain CDC7, stronger effect = lower value",0.931
same,normalized growth,"S. cerevisiae deletion strains, locus YDL028C, strain MPS1, stronger effect = lower value",0.918
same,normalized growth,[1],0.926
same,normalized growth,"S. cerevisiae deletion strains, locus YDL108W, strain KIN28, stronger effect = lower value",0.925
same,normalized growth,"S. cerevisiae deletion strains, locus YDL132W, strain cdc53, stronger effect = lower value",0.917
same,normalized growth,"S. cerevisiae deletion strains, locus YDL214C, strain PRR2, stronger effect = lower value",0.826
same,normalized growth,"S. cerevisiae deletion strains, locus YDR052C, strain DBF4, stronger effect = lower value",0.927
same,normalized growth,"S. cerevisiae deletion strains, locus YDR054C, strain cdc34, stronger effect = lower value",0.904
same,normalized growth,"S. cerevisiae deletion strains, locus YDR226W, strain ADK1, stronger effect = lower value",0.921
same,normalized growth,"S. cerevisiae deletion strains, locus YDR477W, strain SNF1, stronger effect = lower value",0.848
same,normalized growth,"S. cerevisiae deletion strains, locus YER123W, strain YCK3, stronger effect = lower value",0.789
same,normalized growth,"S. cerevisiae deletion strains, locus YER133W, strain GLC7, stronger effect = lower value",0.779
same,normalized growth,"S. cerevisiae deletion strains, locus YFL009W, strain cdc4, stronger effect = lower value",0.908
same,normalized growth,"S. cerevisiae deletion strains, locus YFL029C, strain CAK1, stronger effect = lower value",0.906
same,normalized growth,"S. cerevisiae deletion strains, locus YFR003C, strain YPI1, stronger effect = lower value",0.92
same,normalized growth,"S. cerevisiae deletion strains, locus YFR019W, strain FAB1, stronger effect = lower value",0.901
same,normalized growth,"S. cerevisiae deletion strains, locus YFR028C, strain CDC14, stronger effect = lower value",0.909
same,normalized growth,"S. cerevisiae deletion strains, locus YGR040W, strain KSS1, stronger effect = lower value",0.813
same,normalized growth,"S. cerevisiae deletion strains, locus YGR052W, strain FMP48, stronger effect = lower value",0.834
same,normalized growth,"S. cerevisiae deletion strains, locus YGR092W, strain DBF2, stronger effect = lower value",0.807
same,normalized growth,[2],0.763 (active)
same,normalized growth,"S. cerevisiae deletion strains, locus YHR079C, strain IRE1, stronger effect = lower value",0.803
same,normalized growth,"S. cerevisiae deletion strains, locus YHR082C, strain KSP1, stronger effect = lower value",0.826
same,normalized growth,"S. cerevisiae deletion strains, locus YHR205W, strain SCH9, stronger effect = lower value",0.842
same,normalized growth,"S. cerevisiae deletion strains, locus YIL147C, strain SLN1, stronger effect = lower value",0.921
same,normalized growth,"S. cerevisiae deletion strains, locus YJL095W, strain BCK1, stronger effect = lower value",0.74
same,normalized growth,"S. cerevisiae deletion strains, locus YJL128C, strain PBS2, stronger effect = lower value",0.882
same,normalized growth,"S. cerevisiae deletion strains, locus YJL157C, strain FAR1, stronger effect = lower value",0.813
same,normalized growth,"S. cerevisiae deletion strains, locus YJR016C, strain ILV3, stronger effect = lower value",0.915
same,normalized growth,"S. cerevisiae deletion strains, locus YJR066W, strain TOR1 (second series), stronger effect = lower value",0.948
same,normalized growth,"S. cerevisiae deletion strains, locus YJR066W, strain TOR1, stronger effect = lower value",0.763
same,normalized growth,"S. cerevisiae deletion strains, locus YKL048C, strain ELM1, stronger effect = lower value",0.857
same,normalized growth,"S. cerevisiae deletion strains, locus YKL067W, strain YNK1, stronger effect = lower value",0.84
same,normalized growth,"S. cerevisiae deletion strains, locus YKL101W, strain HSL1, stronger effect = lower value",0.836
same,normalized growth,"S. cerevisiae deletion strains, locus YKL193C, strain SDS22, stronger effect = lower value",0.902
same,normalized growth,"S. cerevisiae deletion strains, locus YKL203C, strain TOR2, stronger effect = lower value",0.819
same,normalized growth,"S. cerevisiae deletion strains, locus YLR113W, strain HOG1, stronger effect = lower value",0.701 (active)
same,normalized growth,"S. cerevisiae deletion strains, locus YLR133W, strain CKI1, stronger effect = lower value",0.843
same,normalized growth,"S. cerevisiae deletion strains, locus YLR403W, strain SFP1, stronger effect = lower value",0.74
same,normalized growth,"S. cerevisiae deletion strains, locus YML070W, strain DAK1, stronger effect = lower value",0.789
same,normalized growth,"S. cerevisiae deletion strains, locus YMR001C, strain CDC5, stronger effect = lower value",0.911
same,normalized growth,"S. cerevisiae deletion strains, locus YMR205C, strain PFK2 (second series), stronger effect = lower value",0.846
same,normalized growth,"S. cerevisiae deletion strains, locus YMR277W, strain FCP1, stronger effect = lower value",0.915
same,normalized growth,"S. cerevisiae deletion strains, locus YNL006W, strain LST8, stronger effect = lower value",0.935
same,normalized growth,"S. cerevisiae deletion strains, locus YNL020C, strain ARK1, stronger effect = lower value",0.841
same,normalized growth,"S. cerevisiae deletion strains, locus YNL161W, strain CBK1, stronger effect = lower value",0.913
same,normalized growth,"S. cerevisiae deletion strains, locus YNL183C, strain NPR1, stronger effect = lower value",0.756
same,normalized growth,"S. cerevisiae deletion strains, locus YNL207W, strain RIO2, stronger effect = lower value",0.897
same,normalized growth,"S. cerevisiae deletion strains, locus YNL222W, strain SSU72, stronger effect = lower value",0.91
same,normalized growth,"S. cerevisiae deletion strains, locus YNL307C, strain MCK1 (second series), stronger effect = lower value",0.853
same,normalized growth,"S. cerevisiae deletion strains, locus YOL078W, strain AVO1, stronger effect = lower value",0.903
same,normalized growth,"S. cerevisiae deletion strains, locus YOL136C, strain PFK27, stronger effect = lower value",0.803
same,normalized growth,"S. cerevisiae deletion strains, locus YOR061W, strain CKA2, stronger effect = lower value",0.869
same,normalized growth,"S. cerevisiae deletion strains, locus YOR119C, strain RIO1, stronger effect = lower value",0.826
same,normalized growth,"S. cerevisiae deletion strains, locus YOR231W, strain MKK1, stronger effect = lower value",0.747
same,normalized growth,"S. cerevisiae deletion strains, locus YOR329C, strain SCD5, stronger effect = lower value",0.912
same,normalized growth,"S. cerevisiae deletion strains, locus YPL031C, strain PHO85, stronger effect = lower value",0.824
same,normalized growth,"S. cerevisiae deletion strains, locus YPL153C, strain RAD53, stronger effect = lower value",0.829
same,normalized growth,"S. cerevisiae deletion strains, locus YPL204W, strain HRR25, stronger effect = lower value",0.798
same,normalized growth,"S. cerevisiae deletion strains, locus YPL209C, strain IPL1, stronger effect = lower value",0.916
same,normalized growth,"S. cerevisiae deletion strains, locus YPL256C, strain CLN2, stronger effect = lower value",0.677 (active)
same,normalized growth,"S. cerevisiae deletion strains, locus YPR025C, strain CCL1, stronger effect = lower value",0.917
same,normalized growth,"S. cerevisiae deletion strains, locus YPR106W, strain ISR1, stronger effect = lower value",0.901
same,normalized growth,"S. cerevisiae deletion strains, locus YPR111W, strain DBF20, stronger effect = lower value",0.892
same,normalized growth,"S. cerevisiae deletion strains, strain NNK1, stronger effect = lower value",0.902
same,normalized growth,"S. cerevisiae deletion strains, strain TSCII, stronger effect = lower value",0.911
CC(C)(C)c1cc(-c2cc(C(F)(F)F)[nH]n2)c2c(c1)C(C)(C)CC2,normalized growth,"S. cerevisiae deletion strains, locus YAL013W, strain DEP1, stronger effect = lower value",0.976
same,normalized growth,"S. cerevisiae deletion strains, locus YBR229C, strain ROT2, stronger effect = lower value",1
same,normalized growth,"S. cerevisiae deletion strains, locus YCL061C, strain MRC1, stronger effect = lower value",0.995
same,normalized growth,[1],1
same,normalized growth,"S. cerevisiae deletion strains, locus YDR150W, strain NUM1, stronger effect = lower value",0.874
same,normalized growth,"S. cerevisiae deletion strains, locus YEL061C, strain CIN8, stronger effect = lower value",1
same,normalized growth,"S. cerevisiae deletion strains, locus YGR078C, strain PAC10, stronger effect = lower value",1
same,normalized growth,[2],1.09
same,normalized growth,"S. cerevisiae deletion strains, locus YHR087W, strain rtc3, stronger effect = lower value",0.989
same,normalized growth,"S. cerevisiae deletion strains, locus YJR043C, strain POL32, stronger effect = lower value",0.982
same,normalized growth,"S. cerevisiae deletion strains, locus YJR075W, strain HOC1, stronger effect = lower value",0.966
same,normalized growth,"S. cerevisiae deletion strains, locus YLR039C, strain RIC1, stronger effect = lower value",0.897
same,normalized growth,"S. cerevisiae deletion strains, locus YLR058C, strain SHM2 (second series), stronger effect = lower value",1.01
same,normalized growth,"S. cerevisiae deletion strains, locus YLR085C, strain ARP6, stronger effect = lower value",1.03
same,normalized growth,"S. cerevisiae deletion strains, locus YLR262C, strain YPT6, stronger effect = lower value",0.891
same,normalized growth,"S. cerevisiae deletion strains, locus YML094W, strain GIM5, stronger effect = lower value",0.998
same,normalized growth,"S. cerevisiae deletion strains, locus YMR219W, strain ESC1, stronger effect = lower value",1
same,normalized growth,"S. cerevisiae deletion strains, locus YMR263W, strain SAP30, stronger effect = lower value",0.974
same,normalized growth,"S. cerevisiae deletion strains, locus YMR307W, strain GAS1, stronger effect = lower value",0.998
same,normalized growth,"S. cerevisiae deletion strains, locus YNL153C, strain GIM3, stronger effect = lower value",0.997
same,normalized growth,"S. cerevisiae deletion strains, locus YNL298W, strain CLA4 (second series), stronger effect = lower value",1.01
same,normalized growth,"S. cerevisiae deletion strains, locus YNL322C, strain KRE1, stronger effect = lower value",0.993
same,normalized growth,"S. cerevisiae deletion strains, locus YNR030W, strain Alg12, stronger effect = lower value",0.99
same,normalized growth,"S. cerevisiae deletion strains, locus YPL055C, strain LGE1, stronger effect = lower value",0.985
same,normalized growth,"S. cerevisiae deletion strains, locus YPL241C, strain CIN2, stronger effect = lower value",1
same,normalized growth,"S. cerevisiae deletion strains, locus YPR135W, strain CTF4, stronger effect = lower value",0.881
same,normalized growth,"S. cerevisiae strains, strain wild type, stronger effect = lower value",1.01
